Test results reported in PubChem BioAssay (EPA / NIEHS).
Records with an inconclusive call do not appear. Activity calls are given as the source filed them. The calls were made as follows: active = hit-call score of the fitted dose curve at least 0.9, where 1 is the maximum; inconclusive = response in the unintended direction; inactive = score below 0.9.

These compounds were tested against human RAR-related Orphan Receptor gamma (RORg), RORC (gene 6097) (UniProt P51449) (assay: ATG_RORg_TRANS: Attagene TRANS-FACTORIAL HepG2 Assay for human RAR-related Orphan Receptor gamma (RORg) (AID 2283011)).
Sequence of human RAR-related Orphan Receptor gamma (RORg), RORC (gene 6097) (P51449 whole entry, looked up): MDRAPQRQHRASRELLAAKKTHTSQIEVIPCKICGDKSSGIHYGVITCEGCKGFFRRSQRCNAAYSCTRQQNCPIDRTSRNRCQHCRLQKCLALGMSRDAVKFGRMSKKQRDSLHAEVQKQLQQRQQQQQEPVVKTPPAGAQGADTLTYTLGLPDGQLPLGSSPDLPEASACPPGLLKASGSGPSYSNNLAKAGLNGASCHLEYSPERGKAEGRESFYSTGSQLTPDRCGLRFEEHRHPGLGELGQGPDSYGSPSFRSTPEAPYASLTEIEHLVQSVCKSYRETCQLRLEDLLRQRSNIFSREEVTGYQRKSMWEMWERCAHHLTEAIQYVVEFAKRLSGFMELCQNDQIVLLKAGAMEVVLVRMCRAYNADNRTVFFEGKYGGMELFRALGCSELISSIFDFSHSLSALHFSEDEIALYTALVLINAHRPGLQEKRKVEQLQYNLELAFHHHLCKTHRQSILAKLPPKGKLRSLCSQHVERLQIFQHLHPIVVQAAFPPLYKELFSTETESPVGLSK
Procedure: ATG_TRANS is a cell-based, multiplexed-readout assay that uses HepG2, a human liver cell line, with measurements taken at 24 hours after chemical dosing in a 24-well plate.ATG_RORg_TRANS is one of 30 assay component(s) measured or calculated from the ATG_TRANS assay. It is designed to make measurements of mRNA induction, a form of inducible reporter, as detected with fluorescence intensity signals by Reverse transcription polymerase chain reaction (RT-PCR) and Capillary electrophoresis technology.Data from the assay component ATG_RORg_TRANS was analyzed into 1 assay endpoint. This assay endpoint, ATG_RORg_TRANS, was analyzed in the positive analysis fitting direction relative to DMSO as the negative control and baseline of activity. Using a type of inducible reporter, measures of mRNA for gain-of-signal activity can be used to understand the reporter gene at the transcription factor-level as they relate to the gene RORC. Furthermore, this assay endpoint can be referred to as a primary readout, because this assay has produced multiple assay endpoints where this one serves a reporter gene function. To generalize the intended target to other relatable targets, this assay endpoint is annotated to the nuclear receptor intended target family, where the subfamily is orphan.
Human liver HepG2 cells are transiently transfected with multiple reporter transcription units (MRTUs) in 6-well plates using FuGene 6 reagent (Roche; 3 ml FuGene/1 mg DNA). The MRTU constructs are regulated by a cis-regulating element (promoter). […] A major difference between the CIS and TRANS system is that in CIS activities of endogenous TFs are measured, whereas the TRANS assay evaluates changes in activities of exogenous, chimeric NR-Gal4 proteins. […] At the end of 24 hour incubation, total RNA was isolated using TriZol reagent (Invitrogen). The isolated RNA is then reverse-transcribed using oligo(dT) primer and Mo-MLV reverse transcriptase (Invitrogen) with DNAse I (Ambion) treatment for 30 min. The one-tenth of the produced cDNA was amplified by PCR using Taq DNA polymerase (Invitrogen) and two reporter sequence-specific primers. The PCR products were fluorescently labeled by primer extension with 6-arboxyfluorescein (6-FAM) 5'-labeled reporter sequence-specific primer (2 min at 95 C, 20 s at 68 C and 10 min at 72 C) and these products were digested with 5U of HpaI (New England Biolabs) for 2h at 37 C. The fragments were purified using Qiaquick PCR columns (Qiagen), analyzed on an ABI 3130xL genetic analyzer (Applied Biosystems) with peak positions identified by using a set of X-rhodamine (ROX)-labeled MapMarker1000 molecular weight standards (BioVentures). The raw capillary electrophoresis data was processed using Attagraph software (Attagene).
N#Cc1nn(-c2c(Cl)cc(C(F)(F)F)cc2Cl)c(N)c1S(=O)C(F)(F)F (centres undefined) was tested, and the outcome was “inactive”.
In the case of Cc1cc(Cl)ccc1OCC(=O)O, the outcome is reported as “inactive”.
With Oc1ccccc1-c1ccccc1 the outcome was “inactive”.
CN(C)C(=S)SSC(=S)N(C)C was tested, and the outcome was “inactive”.
For N#CC(CCc1ccc(Cl)cc1)(Cn1cncn1)c1ccccc1 (centres undefined), the outcome was “inactive”.
COC(=O)C=C(C)OP(=O)(OC)OC was tested, and the outcome was “inactive”.
For CCCCC(CC)COC(=O)c1ccccc1C(=O)OCC(CC)CCCC (centres undefined), the outcome was “inactive”.
CNC(=O)ON=CC(C)(C)SC was tested, and the outcome was “inactive”.
In the case of COc1nc(C)nc(NC(=O)NS(=O)(=O)c2ccccc2CCC(F)(F)F)n1, the outcome is reported as “inactive”.
In the case of CON(C)C(=O)Nc1ccc(Cl)c(Cl)c1, the outcome is reported as “inactive”.
In the case of CCCCNC(=O)OCC#CI, the outcome is reported as “inactive”.
With CCNc1nc(Cl)nc(NC(C)C)n1 the outcome was “inactive”.
For Cc1ccc(-c2c(Cl)nc(C#N)n2S(=O)(=O)N(C)C)cc1, the outcome was “inactive”.
With CNC(=S)S the outcome was “inactive”.
In the case of CCCN(CCC)c1c([N+](=O)[O-])cc(S(N)(=O)=O)cc1[N+](=O)[O-], the outcome is reported as “inactive”.
For COC(=O)N(OC)c1ccccc1COc1ccn(-c2ccc(Cl)cc2)n1, the outcome was “inactive”.
With OC(c1ccc(Cl)cc1)(c1cncnc1)c1ccccc1Cl (centres undefined) the outcome was “inactive”.
COc1ccc(C(c2ccc(OC)cc2)C(Cl)(Cl)Cl)cc1 was tested, and the outcome was “inactive”.
CC(C)Oc1cc(-n2nc(C(C)(C)C)oc2=O)c(Cl)cc1Cl was tested, and the outcome was “inactive”.
CC(C)C1(C)N=C(c2nc3ccccc3cc2C(=O)O)NC1=O (centres undefined) was tested, and the outcome was “inactive”.
C#CCOS(=O)OC1CCCCC1Oc1ccc(C(C)(C)C)cc1 (centres undefined) was tested, and the outcome was “inactive”.
For C=CC1(C)OC(=O)N(c2cc(Cl)cc(Cl)c2)C1=O (centres undefined), the outcome was “inactive”.
For CCOC(=O)C(Cl)Cc1cc(-n2nc(C)n(C(F)F)c2=O)c(F)cc1Cl (centres undefined), the outcome was “inactive”.
With CCc1nn(C)c(C(=O)NCc2ccc(C(C)(C)C)cc2)c1Cl the outcome was “inactive”.
O=C(O)c1nc(Cl)ccc1Cl was tested, and the outcome was “inactive”.
With COc1cnc(OC)n2nc(NS(=O)(=O)c3c(OCC(F)F)cccc3C(F)(F)F)nc12 the outcome was “inactive”.
CCCC1COC(Cn2cncn2)(c2ccc(Cl)cc2Cl)O1 (centres undefined) was tested, and the outcome was “inactive”.
With COP(N)(=O)SC (centres undefined) the outcome was “inactive”.
With CCOc1cc(Oc2ccc(C(F)(F)F)cc2Cl)ccc1[N+](=O)[O-] the outcome was “inactive”.
In the case of CCOC(=O)CC(SP(=S)(OC)OC)C(=O)OCC (centres undefined), the outcome is reported as “inactive”.
In the case of CS/C(C)=N/OC(=O)N(C)SN(C)C(=O)O/N=C(\C)SC, the outcome is reported as “inactive”.
In the case of COC(=O)C(C)Oc1ccc(Oc2ccc(Cl)cc2Cl)cc1 (centres undefined), the outcome is reported as “inactive”.
CCOP(=S)(OCC)SCn1c(=O)oc2cc(Cl)ccc21 was tested, and the outcome was “inactive”.
C=CCC1=C(C)C(OC(=O)C2C(C=C(C)C)C2(C)C)CC1=O (centres undefined) was tested, and the outcome was “inactive”.
For CC(C)(C)c1ccc(CSc2cnn(C(C)(C)C)c(=O)c2Cl)cc1, the outcome was “inactive”.
For CCCCOC(=O)c1ccccc1C(=O)OCCCC, the outcome was “inactive”.
In the case of COc1nc(C)nc(NC(=O)NS(=O)(=O)c2ccccc2Cl)n1, the outcome is reported as “inactive”.
For O=C(Nc1ccccc1)Nc1ccnc(Cl)c1, the outcome was “inactive”.
With COc1nc(NC(C)C)nc(NC(C)C)n1 the outcome was “inactive”.
